Experimental data published in PubChem BioAssay AID2314 (National Center for Advancing Translational Sciences (NCATS), 2010).
The whole screen tested about 300,000 compounds, of which about 37,000 (12%) were called active. The full list was thinned out, with actives kept by preference. A number with no mark means an inactive call. Rule as the data show it: active = max response mostly above about 13% (no sharp cut-off); inactive = mostly below about 14%.

Experiment: Cycloheximide Counterscreen for Small Molecule Inhibitors of Shiga Toxin; also: read at 38.3 µM for the half of the compounds with a filed dose; 0% is about no effect
Conditions: cell reporter, cycloheximide protein synthesis inhibition counterscreen; hits give high values

SMILES	max response
Oc1ccccc1-c1cc(-c2ccc(Cl)cc2)n[nH]1	29% (active)
Cc1ccc(C(=O)NC2CCN(C(=O)Nc3ccc(F)cc3)CC2)cc1	-5.94%
O=C(c1cc(COc2c(F)cccc2F)on1)N1CCSCC1	54.8% (active)
COC(=O)CSc1nc(C2CC2)nc2ccccc12	-1.2%
CC(NC(=S)Nc1ccccc1)C(c1cccs1)N1CCOCC1 (stereo unspecified)	-0.819%
CCc1c(C)c2ccc(OC3CCCCC3=O)cc2oc1=O (stereo unspecified)	16.5% (active)
CC(C(=O)c1ccc(-c2ccccc2)cc1)[n+]1cccc(Br)c1 (stereo unspecified)	-1.92%
COc1ccc(C[C@H]2CN3C(=NC[C@H]3C)N2CCNC(=O)CCC2CCCCC2)cc1	5.31%
Cc1occc(=O)c1OCc1c(Cl)cccc1Cl	0.434%
CCC(O)C1CCN(Cc2cn(-c3ccc(OC)cc3)nc2-c2cccc(F)c2)CC1 (stereo unspecified)	10.6% (active)
CC12CN3CCN(CC(C3)/C1=N\NC(=O)c1ccccc1N)C2	42.9% (active)
COc1ccc(CN2CCCC(C(=O)c3ccc(Cl)cc3)C2)cc1Cn1cncn1 (stereo unspecified)	-7%
O=C1Nc2ccccc2/C1=C/c1ccnc2ccccc12	-4.29%
CCOc1ccc(NC(=O)CC2NCCNC2=O)cc1 (stereo unspecified)	0.991%
N#Cc1c(-c2ccccc2)nc(SCc2cccc(C(F)(F)F)c2)[nH]c1=O	4.14%
COC(=O)c1nc(NC(=O)c2ccc(C(C)(C)C)cc2)n[nH]1	4.76%
CCC(C)NC(=O)CCCc1ccccc1 (stereo unspecified)	27.2% (active)
O=C(NCCc1ccccc1)c1ccc(OCCOc2ccccc2)cc1	0.57%
O=C(/C=C/c1ccc2c(c1)OCCO2)c1ccc(O)cc1	36.6% (active)
COc1ccc(NC(=O)Cn2c(-c3ccc(OC)cc3)cn(-c3ccc(C)cc3)c2=O)cc1	27.2% (active)
CCCCNC(=O)CSc1nnc(-c2ccco2)n1C	1.17%
Cc1cc(C)cc(NS(=O)(=O)Cc2ccccc2)c1	2.71%
Cc1ccc2c(c1)c1ncn(CCC3=CCCCC3)c(=O)c1n2C	-3.65%

SMILES	max response
Cc1nc2ccccc2c(=O)n1Cc1ccc([N+](=O)[O-])cc1	-1.56%
Cc1ccc2c(c1)N(C(=O)CCC(=O)NCc1cccnc1)CCO2	-2.33%
COc1ccc(NC(=O)CSc2ncnc3[nH]ncc23)cc1	1.38%
CCOC(=O)c1c(C)[nH]c(C(=O)COc2ccc3c(c2)OCO3)c1C	18%
CCOC(=O)c1sc(NC(=O)CSc2nc(C)cc(C(F)(F)F)n2)c(C#N)c1C	1.11%
Cc1ccc(Nc2nc(CSc3nnc(-c4ccncc4)n3-c3ccccc3C)cs2)cc1	6.52%
Cc1ccc(-c2cn3cc(C)ccc3n2)cc1	-15.5%
Cc1[nH][nH]c(=O)c1C(c1ccc2c(c1)OCO2)c1c(C)[nH][nH]c1=O	-0.172%
COc1cccc(NC(=O)CC(c2ccc(OC(C)C)cc2)c2ccccc2OC)c1 (stereo unspecified)	2.51%
Cc1cc(C)c(NC(=O)CSc2nc3ccncc3[nH]2)c(C)c1	8.2%
COc1ccc(C2=NS(=O)(=O)N(C)C(C(=O)NC(C)c3ccccc3)=C2)cc1 (stereo unspecified)	-2.97%
Nc1nc(NCC(=O)O)nc(N2CCCCCC2)c1[N+](=O)[O-]	-3.03%
CCOC(=O)c1ccc(NC(=O)CNC(=O)c2ccco2)cc1	-0.716%
O=c1c(-c2ccccc2)cnc2n1CCS2	-4.67%
CCC(=O)c1ccc(N2CCN(C(=O)c3cc([N+](=O)[O-])ccc3F)CC2)c(F)c1	-0.539%
CCc1ccc2c(c1)C1(NN=C(c3ccccc3)S1)C(=O)N2 (stereo unspecified)	69.8% (active)
CCCc1c(C(=O)Nc2ccc(F)cc2)cnn1-c1ccccc1	33.4% (active)
COc1ccc(CCNC(=O)c2ccco2)cc1	33% (active)
COc1ccc(-n2cc(CN(C)Cc3n[nH]c(=O)[nH]3)c(-c3cccc(F)c3)n2)cc1	4.9%
Cn1c(=O)c2c(nc(N/N=C/c3cccs3)n2Cc2ccc(Br)cc2)n(C)c1=O	10.1%
Cc1nn(CC(=O)NC2CCCCC2)c(=O)c2cccn12	10.6%
O=c1c2ccccc2nc(-c2ccco2)n1-c1ccc(Br)cn1	-3.55%
O=C(Cc1ccccc1)NC(=S)Nc1ccc(N2CCCCC2)cc1	20.2%
